Screening results deposited in PubChem by National Center for Advancing Translational Sciences (NCATS).
TDP-43 yeast inh: qHTS of TDP-43 Inhibitors | AID 652104, 2013 | actives 1.8% (n = 410,000) | TDP-43 expressing yeast growth rescue, BacTiter-Glo, 24 h | Potency, µM (doses to about 46.1 µM), inactives show top-dose growth rescue (activation), usual class: activators; also: % of control where 0% means no effect; nearly all actives have a fitted effect of over 50% in size
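In this qHTS, compounds that restore growth of yeast expressing TDP-43 appear as activators. Cells (OD600=0.02, galactose medium, raffinose-pregrown) are incubated with compound 24 hr at 30 deg C and growth is quantified by BacTiter-Glo.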
aSyn yeast inh: qHTS of alpha-syn Inhibitors | Yeast expressing alpha-synuclein, growth rescue, BacTiter-Glo, 24 h | Potency, µM (highest dose often 46.1 µM), for the others: at the top dose growth rescue (activation), most hits filed as activators | actives 0.14% (n = 370,000) | AID 652106, 2013; also: % of control where 0% means no effect; nearly all actives have a fitted effect of over 65% in size
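Readout is rescue of growth in alpha-synuclein-expressing yeast, so inhibitors of toxicity appear as activators. Growth after 24 hr at 30 deg C in galactose medium is quantified by luminescence.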
FUS yeast rescue: qHTS for Suppressors of FUS Proteinopathy: Primary screen using FUS-linked yeast assay. S. cerevisiae FUS-expressing, growth rescue, OD600, 24 h. Potency, µM (titrated, usually from 76.6 µM), usual class: activators. actives 0.24% (n = 390,000). AID 1347120, 2019;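 also: plate controls were DMSO vehicle for no effect and reference control for full effect; nearly all actives have a fitted effect of over 55% in size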
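Read-out: OD at 600 nm after 24hr at 30C, reporting rescue of FUS-induced yeast toxicity. Cells at OD 0.005 in galactose (2%) minimal medium; compounds tested in a dilution series; CP55940 titration from 92uM final as control.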
Abeta yeast res: qHTS for compounds that reverse cellular toxicity of Amyloid beta (A-beta) peptide in yeast: Primary Screen; yeast expressing A-beta42, growth rescue, OD600, 48 h; response scale: 0% DMSO, 100% iron-clioquinol control; Potency, µM (doses to about 46.1 µM), most hits filed as activators; actives 0.063% (n = 410,000); also: nearly all actives have a fitted effect of over 55% in size
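Yeast growth medium received pinned compounds, then yeast cells expressing toxic A-beta were added; plates incubated at 30 C for 48 hr. Growth read as absorbance at 600 nm, normalized to DMSO and equimolar FeCl3 plus clioquinol controls.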
Active calls of the source: *; i = inactive; ? = inconclusive; nt = no result given; [ ] = dose if it differs, or a comment. Hits are enriched below; roughly 2.1% of the tested compounds scored in any of these assays. Calls follow the shape of the dose curve; as a rule, active = well fitted curve in the direction sought with a large enough effect; inconclusive = small, poorly fitted or top-dose-only effect, or another doubt; inactive = no such curve, though single readings can be large; an effect the other way counts as inactive or inconclusive. Potency is read from the fitted curve at half-maximal effect.

SMILES	TDP-43 yeast inh	aSyn yeast inh	FUS yeast rescue	Abeta yeast res
c1ccc(CN=C2NN=C(c3ccccc3)CS2)cc1	12.6µM*	5.3%	i	i
COc1ccc(CN2C(=O)c3cccnc3C2=O)cc1S(=O)(=O)N1CC(C)CC(C)C1 (stereo not drawn)	15.9%	-14.6%	i	i
CCCCCn1cc2c(c1-c1ccccc1Br)c(=O)n(C)c(=O)n2C	17.8µM*	nt	i	i
CCC(=O)Nc1cc(C(=O)OC(C(=O)c2ccc(C)c(C)c2)c2ccccc2)ccc1C (stereo not drawn)	-0.1%	-0.5%	10µM*	i
CCOC(=O)C1CCN(c2c(C(=O)c3ccc(OC)cc3)cnc3ccccc23)CC1	-2.4%	nt	i	i
Cc1cccc(NC(=O)c2cc(-c3cc(C)ccc3O)n[nH]2)c1	-1.1%	-4.3%	i	i
CC(=O)N(Cc1cccnc1)c1nc2c(F)cc(F)cc2s1	18.7%	nt	i	i
CCn1c(C)c(C)c2cc(C(=O)N3CCc4ccccc4C3)ccc21	20µM*	25.5%	i	nt
Cc1ccc(C(=O)N2CCC(C(=O)c3c(C)cc(C)cc3C)CC2)cc1	17.8µM*	1.7%	?	i
Cc1cccc(C)c1OCC(=O)N[C@@H](Cc1ccccc1)[C@@H](O)C[C@H](Cc1ccccc1)NC(=O)[C@H](C(C)C)N1CCCNC1=O	nt	2.4%	31.6µM*	nt
CC(=O)NCC1COc2ccccc2O1 (stereo not drawn)	18.2%	4.1%	i	i
Cc1onc(-c2c(Cl)cccc2Cl)c1C(=O)c1ccc(F)cc1	12.6µM*	0.0%	i	i
CCOC(=O)c1sc(-c2ccccc2)cc1N	7.08µM*	15.6%	i	i
COc1ccc(Nc2cc(C(=O)NCCCN(C)Cc3ccccc3)c3ccccc3n2)cc1OC	-17.4%	nt	i	i
CCOc1ccc2cc(/C=C/C(=O)c3ccco3)c(Cl)nc2c1	7.94µM*	-1.0%	i	i
COc1ccccc1N1CCN(C(=O)c2ccc3[nH]c(C)c(C)c3c2)CC1	19.4%	14.6%	?	nt
C[C@@H]1CCN(C2CC2)S(=O)(=O)c2c(cccc2N2CCC[C@@H]2CO)O1	nt	nt	i	nt
O=[N+]([O-])c1cc(S(=O)(=O)Oc2ccccc2)ccc1Cl	11.2µM*	-5.7%	nt	i
O=C(NCc1ccccc1F)C1CCN(Cc2cc3ccccc3n2Cc2cccc(Cl)c2)CC1	5.9%	nt	i	i
COc1ccc(OCCCn2c(=O)oc3ccc(C)cc32)cc1	?	nt	i	i
CC(C)C[C@H]1COCCS(=O)(=O)N1Cc1cccc(C(F)(F)F)c1	14.1µM*	0.4%	i	i
Cc1cc(C)nc(N(C#N)CCOc2ccccc2)n1	12.6µM*	?	i	i
COCCCNC(=O)/C=C/c1ccc(Cl)cc1Cl	14.1µM*	0.2%	i	i
Cc1cc(C)c2ccc(/C=N/O)nc2c1O	21.0%	12.6µM*	i	?
O=C(c1ccc(-c2cccc([N+](=O)[O-])c2)o1)N1CCN(c2ccc([N+](=O)[O-])cc2)CC1	-7.8%	1.1%	i	i
SMILES	TDP-43 yeast inh	aSyn yeast inh	FUS yeast rescue	Abeta yeast res
COc1ccc(-c2nn3c(-c4ccc(C)cc4)nnc3c3ccccc23)cc1	21.5%	nt	i	i
Cc1ccc(-n2ncc(C(=O)NC3CCCCC3)c2C2CCN(C(=O)OC(C)(C)C)CC2)cc1	-5.3%	nt	i	i
Cc1cscc1-c1ccc(C(=O)Nc2c(C)cccc2C)o1	14.1µM*	28.7%	i	i
CC(=O)Oc1ccc2c3c(c(=O)oc2c1)CCCC3	?	6.2%	i	?
Cc1cc2nccc(-c3ccncc3)n2n1	5.6%	0.0%	i	i
O=c1c(Cl)c(Cl)cnn1Cc1ccccc1Cl	35.5µM*	4.5%	nt	i
COc1ccc(CC(=O)O/N=C(\N)c2ccncc2)cc1	8.7%	2.3%	i	i
O=C(O)c1ccc(Cn2cnc3scc(-c4ccccc4)c3c2=O)cc1	?	14.3%	i	i
C=C(C)[C@@H]1C2=CC(C(=O)OC)=C(C[C@@H](C(=C)C)[C@H]3O[C@H]3C3=C[C@H]1OC3=O)O2	nt	-2.7%	nt	nt
Cc1cc(C)c(C#N)c(Sc2nnnn2-c2ccccc2)n1	8.4%	2.2%	i	i
CC1=Nc2cc(C(=O)O)ccc2Sc2ccc(C)cc21	12.6µM*	28.6%	i	i
Cc1cccc(CSCCNC(=S)Nc2ccccc2)c1	15.8µM*	-2.7%	nt	i
Cc1cccc(NC(=O)c2cc([N+](=O)[O-])ccc2Cl)c1O	22.4µM*	-2.9%	i	i
CN(Cc1ccccc1)C(=O)OCc1cn(Cc2ccc(F)cc2)nn1	nt	nt	i	nt
Cc1ccc(N2CC(c3nnc(Cc4ccc(F)cc4Cl)o3)CC2=O)cc1 (stereo not drawn)	?	nt	i	i
CCN(CC)CCCNC(=O)CCCn1c(=O)[nH]c2ccc(Br)cc2c1=O	9.0%	nt	i	i
c1ccc(-c2cc(-c3nc4ccccc4[nH]3)c3ccccc3n2)cc1	15.8µM*	-0.9%	i	i
O=C(O)CC1CC(O)CCC1=O (stereo not drawn)	2.8%	-0.6%	i	i
O=C(NC(=S)NCc1ccccc1)c1cccc(Cl)c1	15.8µM*	1.1%	i	i
COc1ccc(/C=C(\C#N)c2nc3ccccc3n2C)c(OC)c1	20µM*	nt	i	i
CCc1cccc(C)c1NC(=O)C(CC)Sc1nncn2c1cc1occc12 (stereo not drawn)	14.1µM*	nt	i	i
COc1ccccc1CC(=O)O/N=C(\N)c1ccccn1	?	9.5%	i	i
O=C(c1ccc2nc(N3CCOCC3)sc2c1)N1CCC(Cc2ccccc2)CC1	25.1µM*	4.6%	?	i
O=C1C=C(/C=C/c2ccccc2)C[C@@H](c2ccc3c(c2)OCO3)C1	20µM*	9.7%	i	i
Cc1ccccc1C(=O)N1CCN(c2ncnc3c2cnn3-c2ccccc2)CC1	14.1µM*	?	?	i
CC(=O)N1c2ccc(S(=O)(=O)NCCC(=O)Nc3ccc(C)cc3Br)cc2CC1C (stereo not drawn)	13.1%	nt	i	i
CCn1cc2c(n1)-c1c(oc(C(=O)Nc3ccc(Br)cc3F)c1C)CC2	12.7%	nt	i	i
